Assay results from PubChem BioAssay (Tox21).
Records with an inconclusive call do not appear. Activity calls are given as the source filed them. Unless noted, calls come from the whole dose curve.

What was measured:
[1] = Nuclear factor erythroid 2-related factor 2/antioxidant responsive element (Nrf2/ARE) small molecule agonists: qHTS cell viability counter screen in human keratinocytes (AID 1919968; active = well fitted curve in the direction sought with a large enough effect in the repeat runs; an effect the other way counts as inactive or inconclusive; note: nearly all actives have a fitted effect of over 55% in size; note: potency is the fitted concentration of half-maximal effect)
Outline: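 KeratinoSens HaCaT cells, 1,500/well, preincubated 5 h, then exposed to compounds in DMSO for 23 h at 37 C/5% CO2. Viability read as CellTiter-Fluor fluorescence after 1 h, in the same wells as the ARE-luciferase read.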

[2] = Nuclear factor erythroid 2-related factor 2/antioxidant responsive element (Nrf2/ARE) small molecule agonists: luciferase reporter gene qHTS assay in human keratinocytes (AID 1919969); note: nearly all actives have a fitted effect of over 35% in size; note: potency is the fitted concentration of half-maximal effect
[3] = target: Gonadotropin-releasing hormone receptor (Homo sapiens) (UniProt P30968); experiment: Human gonadotropin-releasing hormone receptor (GnRHR) small molecule agonists, calcium flux assay in GnRHR-HEK293 cells (AID 1920063); note: nearly all actives have a fitted effect of over 35% in size; note: potency is the fitted concentration of half-maximal effect
Sequence of Gonadotropin-releasing hormone receptor (Homo sapiens) (P30968 whole entry, looked up): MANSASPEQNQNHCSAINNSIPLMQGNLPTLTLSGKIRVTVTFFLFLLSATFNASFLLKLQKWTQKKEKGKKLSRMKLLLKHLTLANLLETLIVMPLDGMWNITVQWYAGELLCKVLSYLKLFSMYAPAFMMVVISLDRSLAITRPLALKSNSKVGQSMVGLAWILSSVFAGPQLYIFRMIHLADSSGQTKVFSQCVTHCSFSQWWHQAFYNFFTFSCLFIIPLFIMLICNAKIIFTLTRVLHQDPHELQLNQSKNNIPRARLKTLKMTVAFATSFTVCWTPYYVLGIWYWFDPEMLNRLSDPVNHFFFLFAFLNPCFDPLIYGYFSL
Outline: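 HEK293 cells stably expressing human GnRHR were dye-loaded for 1 h at 37 C. Compound was added in agonist mode and fluorescence (Ex/Em 480/540) recorded kinetically for 3 min. Fifteen concentrations, triplicates.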

[4] = target: KiSS-1 receptor (Homo sapiens) (UniProt Q969F8); experiment: Human kisspeptin (KISS1R) small molecule agonists, calcium flux assay in KISS1R-HEK293 cells (AID 1920064; active = well fitted curve in the direction sought with a large enough effect in the repeat runs; an effect the other way counts as inactive or inconclusive)
Sequence of KiSS-1 receptor (Homo sapiens) (Q969F8 whole entry, looked up): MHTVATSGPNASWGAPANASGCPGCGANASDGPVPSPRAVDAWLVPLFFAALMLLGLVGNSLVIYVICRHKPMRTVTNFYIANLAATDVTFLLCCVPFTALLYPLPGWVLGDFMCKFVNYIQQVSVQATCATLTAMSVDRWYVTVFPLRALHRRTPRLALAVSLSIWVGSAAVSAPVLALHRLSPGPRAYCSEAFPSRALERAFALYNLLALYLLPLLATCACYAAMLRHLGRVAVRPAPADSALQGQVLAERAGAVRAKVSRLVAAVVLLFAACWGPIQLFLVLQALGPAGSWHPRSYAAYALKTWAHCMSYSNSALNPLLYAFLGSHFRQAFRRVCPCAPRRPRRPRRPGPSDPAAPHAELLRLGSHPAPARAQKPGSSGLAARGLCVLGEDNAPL
Outline: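 HEK293 cells stably expressing human KISS1R were loaded with calcium dye for 1 h at 37 C, then given compound; fluorescence (Ex/Em 480/540) was read kinetically for 3 min. Fifteen concentrations, triplicate.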

[5] = G protein-coupled receptor (GPCR) small molecule agonists, calcium flux assay: HEK293 wild type cell line counter screen (AID 1920065)
Outline: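 Wild-type HEK293 cells plated 18 h, loaded with calcium dye 1 h at 37 C, then compounds added in agonist mode (ATP as positive control). Kinetic fluorescence Ex/Em 480/540 recorded 3 min at 1 sec intervals; 15 concentrations, triplicate.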

[6] = p53 small molecule agonists, cell-based qHTS assay with human liver microsomes (AID 1963577); note: potency is the fitted concentration of half-maximal effect
Outline: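 p53RE-bla reporter cells were pre-incubated 5 h at 37 C, then treated with compounds plus human liver microsomes (0.5 mg/mL final) and NADPH (0.5 mg/mL final) for 16 h at 37 C. Beta-lactamase activity was read by LiveBLAzer fluorescence after 2 h at room temperature.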

[7] = p53 small molecule agonists, cell-based qHTS assay with rat liver microsomes (AID 1963578)
Outline: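 p53RE-bla cells were exposed to compounds together with rat liver microsomes (0.5 mg/mL final) and NADPH (0.5 mg/mL final) for 16 h at 37 C, then read by LiveBLAzer beta-lactamase fluorescence after 2 h at room temperature.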

[8] = p53 small molecule agonists, cell-based qHTS assay with human liver microsomes: qHTS cell viability counter screen (AID 1963579); note: nearly all actives have a fitted effect of over 45% in size; note: potency is the fitted concentration of half-maximal effect
Outline: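 p53RE-bla cells (4,000/well) were pre-incubated 5 h at 37 C, then given compounds in DMSO plus human liver microsomes (0.5 mg/mL final) and NADPH (0.5 mg/mL final) for 16 h at 37 C. Viability was read by CellTiter-Glo luminescence.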

[9] = p53 small molecule agonists, cell-based qHTS assay: qHTS cell viability counter screen (AID 1963581); note: nearly all actives have a fitted effect of over 45% in size
Outline: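 p53RE-bla HCT-116 cells, compounds added 5 h after plating and incubated 16 h at 37 C. Cytotoxicity measured in the same wells as intracellular ATP by CellTiter-Glo luminescence after 30 min at room temperature.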

[10] = p53 small molecule agonists, cell-based qHTS assay (AID 1963582; active = well fitted activation curve with a large enough effect in the signal ratio in the repeat runs, not every such curve was filed as active; the % refers to the signal ratio)
Outline: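 p53RE-bla reporter cells, compounds added in DMSO after 5 h plating, incubated 16 h at 37 C. Beta-lactamase read via 2 h room-temperature LiveBLAzer B/G FRET substrate, fluorescence intensity.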

[11] = target: 5-hydroxytryptamine receptor 2A (Homo sapiens) (UniProt P28223); experiment: 5-hydroxytryptamine receptor 2A (HTR2A) small molecule agonists, cell-based qHTS assay (AID 1963587); note: nearly all actives have a fitted effect of over 30% in size; note: potency is the fitted concentration of half-maximal effect
Sequence of 5-hydroxytryptamine receptor 2A (Homo sapiens) (P28223 whole entry, looked up): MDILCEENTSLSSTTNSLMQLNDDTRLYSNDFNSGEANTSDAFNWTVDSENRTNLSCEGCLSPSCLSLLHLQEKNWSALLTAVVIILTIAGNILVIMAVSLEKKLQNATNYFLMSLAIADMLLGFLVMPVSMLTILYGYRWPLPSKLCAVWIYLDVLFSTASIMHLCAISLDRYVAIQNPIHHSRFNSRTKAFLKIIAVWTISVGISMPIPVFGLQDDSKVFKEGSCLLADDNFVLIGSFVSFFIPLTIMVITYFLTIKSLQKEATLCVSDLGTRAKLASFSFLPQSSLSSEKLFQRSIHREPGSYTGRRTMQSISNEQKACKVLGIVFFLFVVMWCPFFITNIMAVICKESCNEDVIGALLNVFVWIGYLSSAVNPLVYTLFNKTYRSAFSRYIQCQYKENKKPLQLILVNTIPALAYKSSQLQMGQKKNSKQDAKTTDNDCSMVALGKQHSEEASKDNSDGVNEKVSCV
Outline: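 CHO cells stably expressing human HTR2A, plated 18 h, loaded with calcium dye 1 h at 37 C. Agonist mode: compounds added and intracellular calcium fluorescence recorded kinetically for 2 min at 1 sec intervals.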

[12] = target: Muscarinic acetylcholine receptor M1 (Homo sapiens) (UniProt P11229); experiment: Cholinergic receptor muscarinic 1 (CHRM1) small molecule antagonists, cell-based qHTS assay (AID 1963588); note: nearly all actives have a fitted effect of over 40% in size; note: potency is the fitted concentration of half-maximal effect
Sequence of Muscarinic acetylcholine receptor M1 (Homo sapiens) (P11229 whole entry, looked up): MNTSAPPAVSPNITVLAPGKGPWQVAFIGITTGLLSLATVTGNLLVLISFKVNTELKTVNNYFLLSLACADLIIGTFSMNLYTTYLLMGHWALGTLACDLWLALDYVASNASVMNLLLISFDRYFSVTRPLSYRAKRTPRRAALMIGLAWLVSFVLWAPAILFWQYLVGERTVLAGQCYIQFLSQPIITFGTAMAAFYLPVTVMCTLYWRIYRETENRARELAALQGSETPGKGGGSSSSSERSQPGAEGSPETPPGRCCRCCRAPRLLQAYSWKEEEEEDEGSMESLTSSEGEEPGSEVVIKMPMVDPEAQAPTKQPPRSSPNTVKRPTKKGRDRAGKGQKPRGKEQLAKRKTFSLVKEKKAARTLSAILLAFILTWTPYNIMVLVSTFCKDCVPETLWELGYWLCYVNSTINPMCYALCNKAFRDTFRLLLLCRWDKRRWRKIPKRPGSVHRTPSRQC
Outline: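 CHRM1-CHO calcium-flux assay, antagonist mode. Cells were seeded 18 h, dye-loaded 1 h at 37 C and given compound for 5 min at RT, then acetylcholine was added at 50nM. FDSS fluorescence was read 3 min; 15 concentrations, three runs.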

[13] = target: Muscarinic acetylcholine receptor M1 (Homo sapiens) (UniProt P11229); experiment: Cholinergic receptor muscarinic 1 (CHRM1) small molecule agonists, cell-based qHTS assay (AID 1963589); note: nearly all actives have a fitted effect of over 35% in size
Outline: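 CHO cells stably expressing human CHRM1 were loaded with calcium dye for 1 h at 37 C, then compound was added in agonist mode. Intracellular calcium fluorescence was followed kinetically at 1 s intervals. Fifteen concentrations were tested in three independent runs.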

[14] = cAMP Responsive Elements (CRE) small molecule agonists, cell-based qHTS assay (AID 1963590)
Outline: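 CRE-bla HEK 293T cells, 2,000/well in DMEM with 10% dialyzed FBS and 25 mM HEPES, pre-incubated 18 h at 37 C, then exposed to compound 3 h at 37 C. Beta-lactamase reporter read with LiveBLAzer B/G FRET substrate after 2 h at room temperature.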

[15] = cAMP Responsive Elements (CRE) small molecule antagonists, cell-based qHTS assay (AID 1963591; active = well fitted inhibition curve with a large enough effect in the signal ratio in the repeat runs, not every such curve was filed as active; the % refers to the signal ratio)
Outline: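 CRE-bla HEK293T cells plated 18 h, then given compound plus NKH477 at 0.25 uM final for 3 h at 37C. Beta-lactamase reporter read with LiveBLAzer B/G FRET substrate after 2 h at room temperature.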

[16] = target: D(2) dopamine receptor (Homo sapiens) (UniProt P14416); experiment: Dopamine D2 receptor (DRD2) small molecule antagonists, cell-based qHTS assay (AID 1963595; active = well fitted inhibition curve with a large enough effect in the signal ratio in the repeat runs, with a control signal flat; the % refers to the signal ratio)
Sequence of D(2) dopamine receptor (Homo sapiens) (P14416 whole entry, looked up): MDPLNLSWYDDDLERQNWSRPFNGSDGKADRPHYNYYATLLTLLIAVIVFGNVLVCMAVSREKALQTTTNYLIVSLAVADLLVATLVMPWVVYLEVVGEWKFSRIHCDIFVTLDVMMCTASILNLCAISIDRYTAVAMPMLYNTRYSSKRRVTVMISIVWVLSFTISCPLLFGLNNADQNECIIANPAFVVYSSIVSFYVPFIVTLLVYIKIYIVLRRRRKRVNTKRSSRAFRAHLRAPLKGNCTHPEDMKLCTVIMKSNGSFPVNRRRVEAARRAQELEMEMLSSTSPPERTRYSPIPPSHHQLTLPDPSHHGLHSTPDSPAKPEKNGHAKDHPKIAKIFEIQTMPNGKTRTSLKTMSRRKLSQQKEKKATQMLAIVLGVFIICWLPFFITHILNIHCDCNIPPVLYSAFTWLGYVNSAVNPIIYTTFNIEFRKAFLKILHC
Outline: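 Antagonism was scored as restored cAMP in HEK293-DRD2 cells. These cells were stimulated with 200 nM NKH477 and 12 nM quinpirole for 30 min at room temperature, in the presence of 0.1 mM Ro20-1724.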

[17] = p53 small molecule agonists, cell-based qHTS assay with rat liver microsomes: qHTS cell viability counter screen (AID 1963580); note: nearly all actives have a fitted effect of over 45% in size
Outline: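 p53RE-bla HCT-116 cells were exposed 16 h at 37 C to compounds with rat liver microsomes (0.5 mg/mL) and NADPH (0.5 mg/mL). Viability was measured in the same wells as ATP content by CellTiter-Glo luminescence.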

[18] = target: 5-hydroxytryptamine receptor 2A (Homo sapiens) (UniProt P28223); experiment: 5-hydroxytryptamine receptor 2A (HTR2A) small molecule antagonists, cell-based qHTS assay (AID 1963586); note: nearly all actives have a fitted effect of over 45% in size; note: potency is the fitted concentration of half-maximal effect
Outline: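 Antagonist-mode intracellular calcium assay: DOI (4 nM) added after 5 min compound pre-incubation at room temperature to dye-loaded HTR2A-CHO cells. Fluorescence followed for 3 min, sampled every second.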

[19] = target: Beta-2 adrenergic receptor (Homo sapiens) (UniProt P07550); experiment: Adrenergic beta2 receptor (ADRB2) small molecule antagonists, cell-based qHTS assay (AID 1963592); note: nearly all actives have a fitted effect of over 50% in size; note: potency is the fitted concentration of half-maximal effect
Sequence of Beta-2 adrenergic receptor (Homo sapiens) (P07550 whole entry, looked up): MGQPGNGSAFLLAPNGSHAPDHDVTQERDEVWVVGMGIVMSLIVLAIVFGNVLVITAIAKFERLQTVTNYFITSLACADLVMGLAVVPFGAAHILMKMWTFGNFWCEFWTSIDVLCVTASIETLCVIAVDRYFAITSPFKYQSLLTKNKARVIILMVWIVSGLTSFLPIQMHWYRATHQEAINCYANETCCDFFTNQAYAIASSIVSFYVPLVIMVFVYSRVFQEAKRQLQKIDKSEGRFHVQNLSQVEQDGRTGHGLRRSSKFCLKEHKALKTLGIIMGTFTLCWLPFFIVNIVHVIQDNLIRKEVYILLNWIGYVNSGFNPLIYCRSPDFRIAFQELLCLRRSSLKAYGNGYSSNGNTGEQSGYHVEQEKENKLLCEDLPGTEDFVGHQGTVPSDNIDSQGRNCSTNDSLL
Outline: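 Cells (CHO, stable ADRB2 overexpression) incubated 18-20hr at 37C; compounds added from DMSO; agonist mix (1nM isoproterenol, 100uM IBMX, 25uM Ro-20-1724) added; 0.5hr RT; d2-cAMP and anti-cAMP-cryptate added; 1hr RT; 665/615 nm read.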

[20] = target: D(2) dopamine receptor (Homo sapiens) (UniProt P14416); experiment: Dopamine D2 receptor (DRD2) small molecule agonists, cell-based qHTS assay (AID 1963594); note: nearly all actives have a fitted effect of over 35% in size; note: potency is the fitted concentration of half-maximal effect
Outline: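 HEK293 cells stably expressing human DRD2, pre-treated with PDE inhibitor Ro20-1724 (0.1 mM final) and compound 10 min at room temperature, then stimulated with NKH477 (200nM […]) for 30 min. cAMP read by HTRF (665/620 nm).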

Measured: Potency

COc1cc(CC(C)N)cc2c1OCO2 (stereo not given)
active: [11] 1.44 µM | [12] 15.6 µM
not listed: [17] | [18] | [19] | [20]
inactive: all other assays above

CCCCCCCCCC(=O)O[C@H]1CC[C@H]2[C@@H]3CCC4=CC(=O)CC[C@@H]4[C@H]3CC[C@]12C
not listed: [9] | [10] | [16]
inactive: all other assays above

Cc1c([N+](=O)[O-])cc2c(c1[N+](=O)[O-])C(C)(C)CC2(C)C
active: [2] 48.6 µM
not listed: [8] | [15]
inactive: all other assays above

C=CC(=O)OCCCCOC(=O)C=C
active: [1] 61.1 µM | [2] 24.3 µM
not listed: [8] | [14] | [15]
inactive: all other assays above

Cl/C=C\Cl
not listed: [9] | [10]
inactive: all other assays above

CC(c1ccccc1)(c1ccc(O)cc1)c1ccc(O)cc1
active: [1] 43.3 µM | [8] 45.8 µM | [11] 49 µM
not listed: [10] | [14] | [15] | [17] | [19]
inactive: all other assays above

Oc1cccc(-c2ccccc2)c1
not listed: [17]
inactive: all other assays above

Cc1cccc(OP(=O)(Oc2cccc(C)c2)Oc2cccc(C)c2)c1
not listed: [7] | [14]
inactive: all other assays above

O=C(CCCN1CCC2(CC1)C(=O)NCN2c1ccccc1)c1ccc(F)cc1
active: [3] 6.01 µM | [19] 1.5 µM
not listed: [8] | [9] | [11] | [16] | [18]
inactive: all other assays above

CCCOC(=O)Cc1ccc(OCC(=O)N(CC)CC)c(OC)c1
active: [20] 0.282 µM
not listed: [8] | [18]
inactive: all other assays above

COC(=O)C(C)Oc1ccc(Oc2ccc(Cl)cc2Cl)cc1 (stereo not given)
not listed: [8] | [10] | [12] | [13] | [14]
inactive: all other assays above

CC1NCCOC1c1ccccc1 (stereo not given)
active: [20] 14.1 µM
not listed: [8] | [11] | [18]
inactive: all other assays above

COP(=O)(OC)Oc1ccc([N+](=O)[O-])cc1
active: [6] 3.24 µM
not listed: [7] | [19]
inactive: all other assays above

OC(Cn1cncn1)(c1ccc(F)cc1)c1ccccc1F (stereo not given)
not listed: [7] | [12]
inactive: all other assays above

Cc1ccccc1C(=O)Nc1cccc(OC(C)C)c1
not listed: [8] | [9] | [10] | [11] | [14] | [15]
inactive: all other assays above

COC(=O)C(C)N(C(=O)c1ccco1)c1c(C)cccc1C (stereo not given)
not listed: [7] | [15] | [20]
inactive: all other assays above

CCC(CC)(CNC(=O)CCCO)c1cccc(OC)c1
not listed: [8] | [12] | [13] | [16] | [20]
inactive: all other assays above

OC(c1ccccc1)(c1ccccc1)C1CCNCC1
active: [12] 4.6 µM
not listed: [8] | [11] | [15] | [18]
inactive: all other assays above

CC(C)(C)c1ccc(OP(=O)(Oc2ccccc2)Oc2ccccc2)cc1
active: [18] 8.45 µM
not listed: [7] | [12] | [19]
inactive: all other assays above

CCN(CCO)CCn1c(Cc2ccccc2)nc2c1c(=O)n(C)c(=O)n2C
not listed: [7] | [15] | [19]
inactive: all other assays above

N[C@@H](Cc1ccc(Oc2cc(I)c(O)c(I)c2)c(I)c1)C(=O)O
not listed: [8] | [11] | [15] | [18]
inactive: all other assays above

CCCCC(CC)COC(=O)OOC(C)(C)C (stereo not given)
not listed: [7] | [20]
inactive: all other assays above

O=C=Nc1ccc(Cl)cc1
active: [2] 68.6 µM
not listed: [8] | [9]
inactive: all other assays above

COP(N)(=S)Oc1ccccc1C(=O)OC(C)C (stereo not given)
active: [6] 18.2 µM
not listed: [7] | [13] | [14] | [15]
inactive: all other assays above

ClC(Cl)C(Cl)Cl
not listed: [7] | [15]
inactive: all other assays above

CCOP(=S)(OCC)SCS(=O)(=O)CC
active: [6] 1.62 µM
not listed: [7]
inactive: all other assays above

CS(=O)(=O)c1cc(C(F)(F)F)ccc1C(=O)c1cnoc1C1CC1
not listed: [8] | [12] | [17] | [19] | [20]
inactive: all other assays above

CCC(C)c1cc([N+](=O)[O-])cc([N+](=O)[O-])c1OC(=O)C=C(C)C (stereo not given)
active: [1] 48.6 µM | [2] 24.3 µM
not listed: [8] | [10] | [11] | [14] | [15] | [20]
inactive: all other assays above

COc1ccc(C(=O)c2c(C)n(CCN3CCOCC3)c3ccccc23)cc1
not listed: [8] | [10] | [14] | [15] | [17] | [19] | [20]
inactive: all other assays above

NCC1(CC(=O)O)CCCCC1
not listed: [8] | [10] | [11] | [12] | [13] | [17] | [18] | [19]
inactive: all other assays above

O=C(Nc1ccccc1-c1ccc(Cl)cc1)c1cccnc1Cl
active: [2] 68.6 µM
inactive: [1] | [3] | [4] | [5] | [6] | [7] | [17] | [11] | [13] | [16]
